Results on 61 compounds are retold here after PubChem BioAssay AID588856 (National Center for Advancing Translational Sciences (NCATS), 2011).

Each structure is given as a SMILES string. Several values for one entry are separate records, joined by “and”; a condition that tells them apart may be missing. Equal entries are not always repeated. The whole screen tested about 410,000 compounds, of which about 3,100 (0.76%) were called active. A call without a number means that no potency is given here. Calls follow the shape of the dose curve; as a rule, active = well fitted cell-killing curve with a large enough effect; inactive = no such curve, though single readings can be large or run the other way. For the sample, actives were picked, then their nearest neighbours and some compounds at random. Where a structure was tested more than once in an assay, its records may differ in their call.
Potency is read from the fitted curve at half-maximal effect.

This test is described as follows: qHTS for Inhibitors of TGF-b: Cytotox Counterscreen. The conditions noted are these: HepG2 CAGA-GFP viability, ATP luminescence, 18 h; series mostly up to 46.1 µM. The source says:
TGF-b is a main component in the TGF-b signaling pathway which plays diverse roles in cellular and development pathways. TGF-b is mediated by transcription factors called "Smads". Although the Smad-dependent pathway is the primary canonical TGF-b signaling mode, TGF-b1 can also activate alternative signaling pathways, including those involving MAPK (ERK, JNK and p38). This interaction may mediate or enhance Smad-dependent responses, or can exert Smad-independent effects. The complexity of this signaling cascade allows the TGF-b superfamily to perform unique, overlapping or redundant functions. We believe that targeting the TGF-beta pathway at the Smad-transcription factor level may eliminate the consequences of disrupting the entire pathway and offer specificity without affecting other signaling pathways. Smad3 is the primary transducer of TGF-b's signals and Smad3 regulates many functions attributed to TGF-b signaling. We hypothesize that Smad3 inhibitors will selectively eliminate Smad3-specific TGF-beta signals without undesired off-target effects. We aim to identify Smad3-small molecule antagonists using a quantitative high throughput screening (qHTS) approach.
A high-throughput assay was developed to screen the NIH Molecular Libraries Small Molecule Repository (MLSMR). This is a cell based assay, where TGF-b is tagged with GFP. This is a counterscreen that evaluates the cytotoxicity of the compounds that were screened in the primary cell-based screen (AID 588855).
MH087449NIH Chemical Genomics Center [NCGC]
NIH Molecular Libraries Probe Centers Network [MLPCN]
Assay Submitter (PI): Sushil Rane, National Institute of […]
Suspensions of trypsinized HEPG2 CAGA-GFP cells were dispensed into white, tissue culture-treated, solid 1536-well plates at 5uL/well (1000 cells/well final concentration) in DMEM medium supplemented with 1% FBS. Plates were incubated at 37 degrees C for 2 hours, after which 23 nL of compounds or DMSO were delivered to each well using a pin tool. One uL of recombinant TGF-beta in DMEM (1% FBS) was then dispensed (500 pg/mL final concentration), and plates were incubated at 37 degrees C for 18 hours. Two uL of CellTiter Glo (Promega), a luminescence-based viability reagent, was dispensed, followed by a 10 minute room temperature incubation. The plates were then measured on a PerkinElmer ViewLux plate reader for luminescence (clear filter) using a 5 second exposure. The %Activity was determined from the corrected luminescence values. Wells containing media only (no cells) were used to normalize %Activity of identified toxic compounds; media-only wells corresponded to 100%Activity (complete cell-killing), while DMSO-dosed cell controls were used to normalize 0%Activity (no toxicity).
Concentration-response curves were fitted to the signals arising from the resulting luminescence. The concentration-effect curves were then classified based on curve quality (r2), response magnitude and degree of measured activity, and compounds were subsequently categorized based on their curve class.
On the technique in general: In qHTS, concentration-response curves come from the screen itself.
On to `COc1ccc(CCN2C(=O)c3[nH]nc(-c4ccccc4O)c3C2c2ccc(C)cc2)cc1OC` (stereo unspecified), for which the Potency result is “inactive”. The value for `Cc1ccc2c(c1)N(C(=O)CCC(=O)NCc1ccccc1F)CC(C)O2` (stereo unspecified) was “inactive”. For `CCOC(=O)c1c(C)[nH]c(CCC(=O)NCCCN2CCN(c3cc(C)ccc3C)CC2)c1C` the value was “inactive”; for `CN(C)CCCN(C(=O)c1ccc(S(=O)(=O)N2CCCCCC2)cc1)c1nc2ccc(Br)cc2s1`, 22.4 µM (active).

As for `O=C1CCC[C@@H]2C[C@@]3(C[C@@H]4CCN1[C@H]24)Nc1ccccc1NC3=NCc1ccccc1`, the Potency entry was “inactive”. As to `CCn1c2ccccc2c2cc(NC(=O)COc3ccc(C)cc3C)ccc21`, the Potency entry is “inactive”.

For the compound `O=C(C1CCC(Cn2c(=O)c3sccc3n(Cc3ccccc3F)c2=O)CC1)N1CCCCC1` (stereo unspecified), the Potency result was “inactive”. Consider `CCC(=O)c1ccc(N2CCN(C(=O)c3cc([N+](=O)[O-])ccc3F)CC2)c(F)c1`, for which the Potency result was “inactive”.

Regarding `Cc1cccc2c1N(CCOc1ccccc1)C(=O)C2=O`, the Potency entry is “inactive”.

Turning to `Cc1cc(NS(=O)(=O)c2ccc3oc(=O)c4ncn(C)c4c3c2)ccc1Br`, the Potency was 11.2 µM (active). `Cc1ccccc1CN1CCC(CNC(=O)c2cc3ccc4cccnc4c3[nH]2)CC1`: the Potency is 12.6 µM (active). As to `C=COC(=O)N1CCN(/[N+]([O-])=N/Oc2ccc([N+](=O)[O-])cc2[N+](=O)[O-])CC1`, the Potency entry is “inactive”. As to `CSc1nnc(NC(=O)c2nc(S(=O)(=O)Cc3ccc(C)cc3)ncc2Cl)s1`, the Potency was 15.8 µM (active).

Consider `CCc1nc2c(OCc3ccc(Cl)cc3Cl)cccn2c1N(C)C(=O)C(C)C`, for which the Potency entry was “inactive”.

As for `COC(=O)c1ccc(NC(=O)c2cc(S(=O)(=O)N3CCC(C)CC3)cn2C)cc1`, the Potency entry is “inactive”. The value for `Cc1csc(NCC(=O)c2c[nH]c3ccccc23)n1` was “inactive”; that for `Cc1nnc(N2CCCC(C(=O)NCCN(C)C)C2)c2nn(-c3ccccc3)c(C)c12` (stereo unspecified) was “inactive”; that for `Cc1cccc(C)c1-n1ncc(C(=O)NCCCN2CCCCC2)c1C1CCN(C(=O)OC(C)(C)C)CC1` was “inactive”. `CCOc1ccc2nc(N3CCC(C(=O)Nc4cc(C)ccc4C)CC3)sc2c1`: the Potency result is “inactive”. The value for `Cc1ccc(N(Cc2cc(=O)[nH]c3ccccc23)C(=O)CCl)cc1` was 17.8 µM (active).

For the compound `CC(=O)Nc1cccc(NC(=O)CSc2nccn2Cc2ccc3c(c2)OCO3)c1`, the Potency entry was “inactive”. For the compound `CC1=C(C(=O)N2CCN(c3cccc(C(F)(F)F)c3)CC2)C2(CCCCC2)OC1=O`, the Potency result is “inactive”.

`COc1ccc(/C=C/c2ccccn2)cc1OC`: the Potency entry is “inactive”.

Consider `Nc1ccc(Nc2ccccc2)cc1`, for which the Potency was 12.6 µM (active). For `Cc1ccc2c(=O)cc(C(=O)Nc3sc4c(c3C(=O)NCc3cccnc3)CCCC4)oc2c1` the value was “inactive”. The value for `CC(C)(C)c1ccc(C(=O)C[n+]2cccc3cc(Cl)ccc32)cc1` was “inactive”; that for `O=C(NCCCN1CCN(c2ccc(F)cc2)CC1)Nc1ccc([N+](=O)[O-])cc1` was “inactive”.

For the compound `COC(=O)c1cc(C)sc1NC(=O)CC1Nc2ccccc2NC1=O` (stereo unspecified), the Potency result is “inactive”. For `O=S1(=O)CCC(NC(=S)SCc2ccccc2Br)C1` (stereo unspecified), the Potency result is “inactive”.

Regarding `COc1ccc(C2=Nn3c(nnc3-c3ccccc3OC)SC2)cc1OC1CCCC1`, the Potency is 17.8 µM (active). For `CCn1c(C)c(C)c2cc(C(=O)N3CCN(c4cccc(C)c4C)CC3)ccc21` the value was “inactive and 17.8 µM (active)”.

With `COc1cc(OC)c(OC)cc1/C=C1\C=Cc2ccccc21`, the Potency result was “inactive”. For `Cc1ccc(S(=O)(=O)N(C)C)cc1NC(=O)c1ccccc1Br`, the Potency result was “inactive”. The value for `Cc1nc2nc(SCC(=O)NC3CCC(C)CC3)nn2c(C)c1Cc1ccccc1Cl` (stereo unspecified) was “inactive”. The value for `Cc1ccc(OCC(=O)Nc2ccc(NC(=O)c3cccs3)cc2)c(C)c1` was 1.12 µM (active); that for `COc1ccccc1N1CCN(c2ncnc3onc(-c4cccc(Cl)c4)c23)CC1` was “inactive”. For `Cc1nc2c(c(C)nn2-c2ccccc2)c(C)c1CCC(=O)NCCc1ccc(Cl)cc1` the value was “inactive”.

As for `CCc1ccc(CNC(=O)c2cc3cc4ccc(OC)cc4nc3o2)cc1`, the Potency entry is “inactive”.

Consider `CCOC(=O)c1ccc(NC(=O)CC2C(=O)N(c3ccccc3)C(=O)N2Cc2cccs2)cc1` (stereo unspecified), for which the Potency entry was “inactive”. For `Cc1cccc(-c2nc(SCc3ccc(Br)cc3)n3[nH]c(=O)cc3n2)c1` the value was “inactive”; for `O=C(Nc1ccc([N+](=O)[O-])cc1)c1cnn2c1NC(=C1CC1)C=C2C(F)F`, “inactive”. For `Cc1cc(OC(C)C(=O)Nc2sc3c(c2C(N)=O)CCCC3)ccc1Cl` (stereo unspecified) the value was “inactive”; for `O=S(=O)(c1ccc(Cl)cc1)c1nc(-c2ccccc2F)oc1NCCN1CCOCC1`, “inactive”; for `COCCNC(=O)c1ccc2c(c1)N(Cc1cccc(Cl)c1)C(=O)c1ccccc1S2(=O)=O`, “inactive”.

For the compound `Clc1cccc[n+]1CCCC[n+]1ccccc1Cl`, the Potency result was “inactive”.

In the case of `COCCCn1c(=O)/c(=C/c2ccccc2OC(C)C)s/c1=C(\C#N)C(=O)Nc1ccc(C(=O)O)cc1`, the Potency is 12.6 µM (active). As for `Cc1ccc(C)c(N2CCN(CCCNC(=O)Nc3ccc(Cl)cc3)CC2)c1`, the Potency was 10 µM (active). The value for `Cc1ccc(CN2CCC(CNC(=O)c3cnn(-c4ccc(C)cc4)c3C3CCN(C(=O)OC(C)(C)C)CC3)CC2)cc1` was “inactive”. The value for `O=C(O)C1CCC(CNS(=O)(=O)c2ccc(Br)cc2)CC1` (stereo unspecified) was 15.8 µM (active); that for `OCC(O)C(O)C(O)C(O)C=Nc1ccc(/C=C/c2ccnc3ccccc23)cc1` (stereo unspecified) was “inactive”. For `COc1ccc(C(=O)COC(=O)C(O)c2ccccc2)c(OC)c1` (stereo unspecified) the value was “inactive”; for `COc1ccc(-c2cn3c(n2)sc2cc(C(=O)Nc4ccccc4F)ccc23)cc1`, “inactive”. Turning to `O=C1OC(C(=O)Nc2cccc(Br)c2)Cc2ccccc21` (stereo unspecified), the Potency result is “inactive”. `COC(=O)c1sc(-c2ccc(C(C)(C)C)cc2)cc1NC(=O)/C=C/C(=O)O`: the Potency is 7.08 µM (active). With `CCn1c(=O)c2cc(C(=O)NCCc3ccc(Cl)cc3)sc2c2ccccc21`, the Potency entry is “inactive”. For `Cc1cccc(OCC(O)CN2CCN(S(=O)(=O)c3ccc(C)cc3C)CC2)c1` (stereo unspecified) the value was “inactive”; for `CCN(CCCCOC(=O)c1ccc(OC)c(OC)c1)C(C)Cc1ccc(OC)cc1` (stereo unspecified), “inactive”.

For `CCOc1ccc(-c2n[nH]c3c2C(c2ccccc2OC)N(c2ccc(Br)cc2)C3=O)cc1` (stereo unspecified), the Potency result was “inactive”. For `Cc1ccc(N2CC(NC(=O)Cc3cccs3)CC2=O)cc1` (stereo unspecified) the value was “inactive”; for `NCCCNC(=S)NCCCN(Cc1ccc(Cl)cc1)c1ccc(Br)cn1`, “inactive and 17.8 µM (active)”; for `CCOC(=O)c1c(SCC(=O)Nc2cccc(C)c2C)nc(=O)[nH]c1C`, “inactive”.
